Source: PubChem BioAssay AID457 (Sanford-Burnham Center for Chemical Genomics, 2006)
In all, about 10,000 compounds went through this assay and about 20 (0.2%) were called active. No rule for the calls is given here. Only a sample is shown.

Assay: boosters of cytokine-driven VCAM-1 levels – imaging, high-content imaging, pooled HUVEC, TNFa stimulus (AID 457)
Details: TNFa-induced VCAM-1 immunofluorescence imaging; concentration not given here

Q: With `O=C(c1cccc2c1C(=O)N(Cc1cccnc1)C2)N1CCN(c2ccccc2)CC1` as the molecule, how does the augmentation read?
A: The augmentation was “inactive”.

Q: With `Cc1nnc2ccc(N3CCC4(CC3)OCCO4)nn12` as the molecule, how does the augmentation read?
A: Its augmentation is “inactive”.

Q: For `Cc1nc(CCNS(=O)(=O)c2cccs2)cs1`, which augmentation is on record?
A: The augmentation was “inactive”.

Q: For `CC(O)CN1C(=O)C(CC(=O)Nc2ccc(Cl)cc2)SC1=Nc1ccccc1` (configuration not stated), which augmentation is on record?
A: Its augmentation is “inactive”.

Q: With `CCn1c(SCC(=O)C(C)(C)C)nnc1-c1cnccn1` as the molecule, how does the augmentation read?
A: Its augmentation is “inactive”.

Q: For `c1ccc(CCNc2ccc3nncn3n2)cc1`, which augmentation is on record?
A: Its augmentation is “inactive”.

Q: With `O=C(NCc1nc2ccccc2[nH]1)c1ccc(Cl)c(S(=O)(=O)N2CCCC2)c1` as the molecule, how does the augmentation read?
A: Its augmentation is “inactive”.

Q: With `Cc1cccc(Nc2nc(N)nc(CN3CCC(C(N)=O)CC3)n2)c1C` as the molecule, how does the augmentation read?
A: The augmentation was “inactive”.

Q: For `O=C(Nc1cccc(NC(=O)c2ccco2)c1)c1ccc2c(c1)OCO2`, which augmentation is on record?
A: Its augmentation is “inactive”.

Q: With `COc1ccccc1OCCn1c(=O)sc2ccccc21` as the molecule, how does the augmentation read?
A: Its augmentation is “inactive”.

Q: For `O=C(Cc1ccccc1)Nc1ccc(CN2CCOCC2)cc1`, which augmentation is on record?
A: Its augmentation is “inactive”.

Q: For `Cc1ccc2[nH]c(=O)c3cc(C(=O)NCCN4CCN(C)CC4)sc3c2c1`, which augmentation is on record?
A: Its augmentation is “inactive”.

Q: Which augmentation does the source give for `CCOC(=O)N1CCN(C(=O)CSc2cc(C)nc3c(-c4ccccc4OC)c(C)nn23)CC1` here?
A: Its augmentation is “inactive”.

Q: For `COc1ccc(-c2nc(C#N)c(N3CCN(c4ccccc4)CC3)o2)cc1`, which augmentation is on record?
A: Its augmentation is “inactive”.

Q: For `CC(C)CNC(=O)c1ccccc1NC(=O)c1ccc(CN2CCOCC2)cc1`, which augmentation is on record?
A: Its augmentation is “inactive”.

Q: For `CCCN1CCN(CCCNC(=O)C2CCCN(c3nc4ccc(OCC)cc4s3)C2)CC1` (configuration not stated), which augmentation is on record?
A: Its augmentation is “inactive”.

Q: For `CC(C)N(C(=O)N1CCC(c2nc(-c3ccncc3)no2)CC1)C(C)C`, which augmentation is on record?
A: The augmentation was “inactive”.

Q: With `O=C(CN1C(=O)CC(c2ccco2)Sc2ccccc21)Nc1ccccc1F` (configuration not stated) as the molecule, how does the augmentation read?
A: Its augmentation is “inactive”.

Q: With `CC(O)c1c(OCc2ccccc2)ncnc1OCc1ccccc1` (configuration not stated) as the molecule, how does the augmentation read?
A: The augmentation was “inactive”.

Q: For `O=C(O)c1cc2c(s1)CCCC2`, which augmentation is on record?
A: The augmentation was “inactive”.

Q: For `CCOC(=O)CN1CC23C=CC(O2)C(C(=O)NC2CCCC2)C3C1=O` (configuration not stated), which augmentation is on record?
A: Its augmentation is “inactive”.

Q: Which augmentation does the source give for `CCOc1ccc2cc(C#N)c(SCC(=O)N3CCC(C)CC3)nc2c1` here?
A: The augmentation was “inactive”.

Q: With `CC(=O)Nc1sc2c(c1C#N)CCCCC2` as the molecule, how does the augmentation read?
A: Its augmentation is “inactive”.

Q: For `CCCOc1ccc(S(=O)(=O)NCCCN2CCOCC2)c2ccccc12`, which augmentation is on record?
A: The augmentation was “inactive”.

Q: Which augmentation does the source give for `O=C(Cn1ccc2ccccc2c1=O)Nc1ccc2c(c1)OCO2` here?
A: The augmentation was “inactive”.

Q: For `CCOCCn1cnc2sc(C(=O)Nc3nc(C)c(C(=O)OCC)s3)c(C)c2c1=O`, which augmentation is on record?
A: Its augmentation is “inactive”.

Q: With `Nc1nc2ccccc2n1C(=O)CCc1ccccc1` as the molecule, how does the augmentation read?
A: Its augmentation is “inactive”.

Q: Which augmentation does the source give for `Cc1sc2nc(CN3CCN(S(=O)(=O)c4cccc5nonc45)CC3)[nH]c(=O)c2c1C` here?
A: The augmentation was “inactive”.

Q: For `O=C(CN1CCC(n2nnc3ccccc32)CC1)Nc1ccc2c(c1)CCC2`, which augmentation is on record?
A: Its augmentation is “inactive”.

Q: For `O=C(Nc1ncc(Cc2ccccc2)s1)C1CCCO1` (configuration not stated), which augmentation is on record?
A: Its augmentation is “inactive”.

Q: For `O=C(Cc1c(F)cccc1Cl)Nc1ccncc1`, which augmentation is on record?
A: Its augmentation is “inactive”.

Q: For `CCCCCCc1ccc(-c2ncc(N)cn2)cc1`, which augmentation is on record?
A: The augmentation was “inactive”.
